Experimental findings from PubChem BioAssay AID1521 (The Scripps Research Institute Molecular Screening Center, 2009) are described below.

The assay in a line: reduced survival of JAK2V617F-driven Ba/F3 cells – cell-based, Ba/F3 EpoR-JAK2V617F, luminescence, triplicate, JAK2V617F inhibitor project, confirmation (AID 1521).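 Also: 0% = DMSO-treated cells and 100% = JAK inhibitor I control wells; higher means lower luminescence from reduced cell ATP and viability.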 The settings on record: Ba/F3 EpoR-JAK2V617F viability, CellTiter-Glo luminescence; at 5.6 µM; active compounds read high. In general terms: Cellular ATP, detected with luciferase, serves as a proxy for viable cell number.

Some of the results follow. Calls of active or inactive are those of the source.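 The calls were made as follows: active = mean inhibition above the hit cutoff derived in the earlier primary screen (cut at about 25% in these data); inactive = the rest.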

What is called inhibition is the relative decrease from the control value, in per cent. As for `CN(C)CC1Oc2ccccc2OC1(O)c1ccccc1` (stereo unspecified), the inhibition is 98.7% (active).
